Over roughly 9,900 sequences, “r (bound/input frequency ratio)” has its median near 0.7; the highest 2% begin near 6.5. The list comes from a sample in which the highest values are over-represented; it also holds similar and randomly drawn sequences.
B1: ENSMUSG00000029636.505|Wasf3|28:32 (ssRNA)
RNA: GGGAGUUCUACAGUCCGACGAUCGCUUCGAUAUCCGCAUGCUAAUCAUUUAUGAGCAUAGGAUGAUGAGGCACACAAAGCUUUGUAAUAUUUUCAGCAGAAAUGCGUGAUACAUUUGAAUCCAUUGAGGUCUGGAGGGAGGGUAUCAGCCAGAGUAGCAAGGCGGUUUUGUUUAUUUGUUUGUUUUUUUGUUUGUUUGUUUUAUGAAGGAGAGUAUCUGUUAUCUUGCAGUAUUAUCAAUGCAGUUGUAAAUUGAAUCUAAAGUGGUAUUUAAAACUGUCAAACAAUUUUUAAUCUGUUUGUACUCUUGCGGUCGCACUAGUGUGGAAUUCUCGGGUGUCAAGG
B2: ENSMUSG00000031028.267|Tub (ssRNA)
RNA: GGGAGUUCUACAGUCCGACGAUCGCUUCGAUAUCCGCAUGCUAUGCUUUGAAAUAGAUAUGUUUGGAAACGCUAAGUAGAAGUUUAAAAAGUAGAGUCAUGUAGAGUCAUGCUUUGAAUAUGUGGGUCAUGCUUUAGAUAUGAAGAGGCUAUGCAGGUAAGGAGGCUGGAUUGAUGUAAAUGGAAGUAGUACUUUAAGAAAGCUCUAGAUUUCCCAGGUUGGACACUCGACGAAAGGCACACCUGCUGCAGCAGGUUCUGACACACCUGAGCCAUACAUUGCCAUCAGAGAACCCUCAGCGAGCUCUUGCGGUCGCACUAGUGUGGAAUUCUCGGGUGUCAAGG
B3: ENSMUSG00000043670.108|Diras1 (ssRNA)
RNA: GGGAGUUCUACAGUCCGACGAUCGCUUCGAUAUCCGCAUGCUACUUUCACCUGAUCCUGUCCUUUCCCCGUGACCUCUGACCUGUGGCCUUCCCUGGGUCCAGAACACCCCUGUCCUCUCCUGUCUGCACACCAGGGUGGAUGGGCCCGAGGGCUGGGCCUCAGGCACCAGGCAAUAAACACAGGGCCUGCAGCAAUGCCCUGGCCACCCCGAGUACCACCUCUGGAAUAGCAGACGCCCACAGCACAAGCCCAGGACUGUCCCUUCAGGGGAGGCACACUGGAACCCUGAACUUGGAGUGUGCUCUUGCGGUCGCACUAGUGUGGAAUUCUCGGGUGUCAAGG
B4: ENSMUSG00000061578.1206|Ksr2 (ssRNA)
RNA: GGGAGUUCUACAGUCCGACGAUCGCUUCGAUAUCCGCAUGCUAUAUGGACACACUAGAAAGCCCAUCCUAGGUCUUUCCAUGGUCUCUCACACCCCUGUCCCCGUCCCCUCCACCCCCCGGCAGCAUGCUUCACUCUAUGAAUGAGCCGCUGGGAUAUUGACAUGGAGAUGUGUUGAUGGAAAAAGCCUCCACACCCAACAUAACUCUCCAGAGAGAUAUUGAAAGUGAUGGGCAGAGAGUCUGACAAUGACCCAGGGGUCAUUGUGAGUCCUAGGCUGAAUCUGUAAUGGGGUCCAAAGUGCCUCUUGCGGUCGCACUAGUGUGGAAUUCUCGGGUGUCAAGG
B5: ENSMUSG00000022095.184|Fam160b2 (ssRNA)
RNA: GGGAGUUCUACAGUCCGACGAUCGCUUCGAUAUCCGCAUGCUACAGGCAUUACCUCACAACAGGCCUGCAGUUGUUGGCUUCCCUCCUGGGCAAGGAGGAGCAGGCCAGAGCCCCUUUUGCUUCCUUUUCCUGCCCAUGCCACCUCUCGAAGCCGGGCACAGGUUGCCAGGAGGUGACAUGAAAGAGGAGGAAACUCCAUGACCUCUACAUCCCCCGCAGUCCUCCCAGCGGGGGAGGACUUCUCUGCUGCUCCGAAGAACAUCAUGCACUCCUGUGUGUGUGUGUGAGUGUGUGUGUGUGUGCUCUUGCGGUCGCACUAGUGUGGAAUUCUCGGGUGUCAAGG
B6: ENSMUSG00000022095.194|Fam160b2 (ssRNA)
RNA: GGGAGUUCUACAGUCCGACGAUCGCUUCGAUAUCCGCAUGCUAGGCCAGAGCCCCUUUUGCUUCCUUUUCCUGCCCAUGCCACCUCUCGAAGCCGGGCACAGGUUGCCAGGAGGUGACAUGAAAGAGGAGGAAACUCCAUGACCUCUACAUCCCCCGCAGUCCUCCCAGCGGGGGAGGACUUCUCUGCUGCUCCGAAGAACAUCAUGCACUCCUGUGUGUGUGUGUGAGUGUGUGUGUGUGUGUGUGUGUGUGUGUGUGUGUAUGUGUGUGUAUAUGUGUGUGUGUGUGUGUAUGUGUGUGUGCUCUUGCGGUCGCACUAGUGUGGAAUUCUCGGGUGUCAAGG
B7: ENSMUSG00000022095.190|Fam160b2 (ssRNA)
RNA: GGGAGUUCUACAGUCCGACGAUCGCUUCGAUAUCCGCAUGCUAUUCCCUCCUGGGCAAGGAGGAGCAGGCCAGAGCCCCUUUUGCUUCCUUUUCCUGCCCAUGCCACCUCUCGAAGCCGGGCACAGGUUGCCAGGAGGUGACAUGAAAGAGGAGGAAACUCCAUGACCUCUACAUCCCCCGCAGUCCUCCCAGCGGGGGAGGACUUCUCUGCUGCUCCGAAGAACAUCAUGCACUCCUGUGUGUGUGUGUGAGUGUGUGUGUGUGUGUGUGUGUGUGUGUGUGUGUAUGUGUGUGUAUAUGUGCUCUUGCGGUCGCACUAGUGUGGAAUUCUCGGGUGUCAAGG
B8: ENSMUSG00000022095.185|Fam160b2 (ssRNA)
RNA: GGGAGUUCUACAGUCCGACGAUCGCUUCGAUAUCCGCAUGCUAUUACCUCACAACAGGCCUGCAGUUGUUGGCUUCCCUCCUGGGCAAGGAGGAGCAGGCCAGAGCCCCUUUUGCUUCCUUUUCCUGCCCAUGCCACCUCUCGAAGCCGGGCACAGGUUGCCAGGAGGUGACAUGAAAGAGGAGGAAACUCCAUGACCUCUACAUCCCCCGCAGUCCUCCCAGCGGGGGAGGACUUCUCUGCUGCUCCGAAGAACAUCAUGCACUCCUGUGUGUGUGUGUGAGUGUGUGUGUGUGUGUGUGUGCUCUUGCGGUCGCACUAGUGUGGAAUUCUCGGGUGUCAAGG
B9: ENSMUSG00000022095.192|Fam160b2 (ssRNA)
RNA: GGGAGUUCUACAGUCCGACGAUCGCUUCGAUAUCCGCAUGCUACAAGGAGGAGCAGGCCAGAGCCCCUUUUGCUUCCUUUUCCUGCCCAUGCCACCUCUCGAAGCCGGGCACAGGUUGCCAGGAGGUGACAUGAAAGAGGAGGAAACUCCAUGACCUCUACAUCCCCCGCAGUCCUCCCAGCGGGGGAGGACUUCUCUGCUGCUCCGAAGAACAUCAUGCACUCCUGUGUGUGUGUGUGAGUGUGUGUGUGUGUGUGUGUGUGUGUGUGUGUGUAUGUGUGUGUAUAUGUGUGUGUGUGUGUGCUCUUGCGGUCGCACUAGUGUGGAAUUCUCGGGUGUCAAGG
B10: ENSMUSG00000022095.184|Fam160b2|231:244;246:260 (ssRNA)
RNA: GGGAGUUCUACAGUCCGACGAUCGCUUCGAUAUCCGCAUGCUACAGGCAUUACCUCACAACAGGCCUGCAGUUGUUGGCUUCCCUCCUGGGCAAGGAGGAGCAGGCCAGAGCCCCUUUUGCUUCCUUUUCCUGCCCAUGCCACCUCUCGAAGCCGGGCACAGGUUGCCAGGAGGUGACAUGAAAGAGGAGGAAACUCCAUGACCUCUACAUCCCCCGCAGUCCUCCCAGCGGGGGAGGACUUCUCUGCUGCUCCGAAGAACAUCAUGCACUCCACACACACACACACACACACACACACACACCUCUUGCGGUCGCACUAGUGUGGAAUUCUCGGGUGUCAAGG
B11: ENSMUSG00000022095.186|Fam160b2|219:232;234:260 (ssRNA)
RNA: GGGAGUUCUACAGUCCGACGAUCGCUUCGAUAUCCGCAUGCUACACAACAGGCCUGCAGUUGUUGGCUUCCCUCCUGGGCAAGGAGGAGCAGGCCAGAGCCCCUUUUGCUUCCUUUUCCUGCCCAUGCCACCUCUCGAAGCCGGGCACAGGUUGCCAGGAGGUGACAUGAAAGAGGAGGAAACUCCAUGACCUCUACAUCCCCCGCAGUCCUCCCAGCGGGGGAGGACUUCUCUGCUGCUCCGAAGAACAUCAUGCACUCCACACACACACACACACACACACACACACACACACACACACACCUCUUGCGGUCGCACUAGUGUGGAAUUCUCGGGUGUCAAGG
B12: ENSMUSG00000022095.186|Fam160b2 (ssRNA)
RNA: GGGAGUUCUACAGUCCGACGAUCGCUUCGAUAUCCGCAUGCUACACAACAGGCCUGCAGUUGUUGGCUUCCCUCCUGGGCAAGGAGGAGCAGGCCAGAGCCCCUUUUGCUUCCUUUUCCUGCCCAUGCCACCUCUCGAAGCCGGGCACAGGUUGCCAGGAGGUGACAUGAAAGAGGAGGAAACUCCAUGACCUCUACAUCCCCCGCAGUCCUCCCAGCGGGGGAGGACUUCUCUGCUGCUCCGAAGAACAUCAUGCACUCCUGUGUGUGUGUGUGAGUGUGUGUGUGUGUGUGUGUGUGUGUGCUCUUGCGGUCGCACUAGUGUGGAAUUCUCGGGUGUCAAGG
B13: ENSMUSG00000022095.193|Fam160b2 (ssRNA)
RNA: GGGAGUUCUACAGUCCGACGAUCGCUUCGAUAUCCGCAUGCUAGGAGCAGGCCAGAGCCCCUUUUGCUUCCUUUUCCUGCCCAUGCCACCUCUCGAAGCCGGGCACAGGUUGCCAGGAGGUGACAUGAAAGAGGAGGAAACUCCAUGACCUCUACAUCCCCCGCAGUCCUCCCAGCGGGGGAGGACUUCUCUGCUGCUCCGAAGAACAUCAUGCACUCCUGUGUGUGUGUGUGAGUGUGUGUGUGUGUGUGUGUGUGUGUGUGUGUGUAUGUGUGUGUAUAUGUGUGUGUGUGUGUGUAUGUGCUCUUGCGGUCGCACUAGUGUGGAAUUCUCGGGUGUCAAGG
B14: ENSMUSG00000022095.191|Fam160b2 (ssRNA)
RNA: GGGAGUUCUACAGUCCGACGAUCGCUUCGAUAUCCGCAUGCUACCUGGGCAAGGAGGAGCAGGCCAGAGCCCCUUUUGCUUCCUUUUCCUGCCCAUGCCACCUCUCGAAGCCGGGCACAGGUUGCCAGGAGGUGACAUGAAAGAGGAGGAAACUCCAUGACCUCUACAUCCCCCGCAGUCCUCCCAGCGGGGGAGGACUUCUCUGCUGCUCCGAAGAACAUCAUGCACUCCUGUGUGUGUGUGUGAGUGUGUGUGUGUGUGUGUGUGUGUGUGUGUGUGUAUGUGUGUGUAUAUGUGUGUGUGCUCUUGCGGUCGCACUAGUGUGGAAUUCUCGGGUGUCAAGG
B15: ENSMUSG00000022095.183|Fam160b2 (ssRNA)
RNA: GGGAGUUCUACAGUCCGACGAUCGCUUCGAUAUCCGCAUGCUACGGCGCCAGGCAUUACCUCACAACAGGCCUGCAGUUGUUGGCUUCCCUCCUGGGCAAGGAGGAGCAGGCCAGAGCCCCUUUUGCUUCCUUUUCCUGCCCAUGCCACCUCUCGAAGCCGGGCACAGGUUGCCAGGAGGUGACAUGAAAGAGGAGGAAACUCCAUGACCUCUACAUCCCCCGCAGUCCUCCCAGCGGGGGAGGACUUCUCUGCUGCUCCGAAGAACAUCAUGCACUCCUGUGUGUGUGUGUGAGUGUGUGUGCUCUUGCGGUCGCACUAGUGUGGAAUUCUCGGGUGUCAAGG

Molecular target: TDP-43 (Homo sapiens, UniProt Q13148 1-414)
Assay: RNA Bind-n-Seq with designed 260-mer pool; 25 mM Tris-HCl, 150 mM KCl, 3 mM MgCl2, BSA (printed 500 mg/mL), 20 units/mL SUPERase IN; pH not stated; 500 nM RNA pool, 1 h, 4 C; TDP-43 5, 50, 500 nM; high values mean tight binding
Details: protein: recombinant; tags: SBP (GST cleaved off with PreScission; pGEX-GST-SBP)
In short: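 For each oligo, R gives binding as its mapped-read-normalized abundance after pulldown divided by its abundance in input. Bead-captured SBP-tagged TDP-43 (5, 50 or 500 nM) was incubated with 500 nM of an in vitro-transcribed 260-nt 3′ UTR oligo pool for 1 h at 4 °C in 25 mM Tris-HCl, 150 mM KCl, 3 mM MgCl2, BSA and SUPERase IN on streptavidin beads. Washed, biotin-eluted RNA was reverse transcribed, PCR-amplified and sequenced.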

TDP-43, sequence (Q13148 whole entry): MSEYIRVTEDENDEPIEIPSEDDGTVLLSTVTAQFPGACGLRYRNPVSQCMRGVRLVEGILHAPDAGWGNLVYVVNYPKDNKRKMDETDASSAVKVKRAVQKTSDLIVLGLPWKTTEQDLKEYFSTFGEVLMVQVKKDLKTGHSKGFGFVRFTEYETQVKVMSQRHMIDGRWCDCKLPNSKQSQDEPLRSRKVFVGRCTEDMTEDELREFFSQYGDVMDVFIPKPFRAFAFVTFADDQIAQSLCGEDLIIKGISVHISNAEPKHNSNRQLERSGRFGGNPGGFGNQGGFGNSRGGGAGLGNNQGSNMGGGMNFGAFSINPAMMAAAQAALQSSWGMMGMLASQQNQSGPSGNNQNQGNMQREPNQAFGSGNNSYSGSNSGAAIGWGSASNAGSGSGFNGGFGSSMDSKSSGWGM

Row | Binder | binding signal
1 | B1 | 0.502 R (bound/input frequency ratio)
2 | B2 | 2.93 R (bound/input frequency ratio)
3 | B3 | 1.22 R (bound/input frequency ratio)
4 | B4 | 0.481 R (bound/input frequency ratio)
5 | B5 | 3.46 R (bound/input frequency ratio)
6 | B6 | 7.48 R (bound/input frequency ratio)
7 | B7 | 7.2 R (bound/input frequency ratio)
8 | B8 | 4.85 R (bound/input frequency ratio)
9 | B9 | 8.2 R (bound/input frequency ratio)
10 | B10 | 3.13 R (bound/input frequency ratio)
11 | B11 | 2.91 R (bound/input frequency ratio)
12 | B12 | 6.14 R (bound/input frequency ratio)
13 | B13 | 8.43 R (bound/input frequency ratio)
14 | B14 | 5.73 R (bound/input frequency ratio)
15 | B15 | 1.73 R (bound/input frequency ratio)
